aSyn UTR act = Activators via SNCA 5'UTR binding, MLPCN; activity score, % (tested at 7.5 µM), hits read low; alpha-synuclein 5'UTR reporter, activators screen; actives 7.1% (n = 300,000); in the data active means activity score below about -60%
Active calls of the source: *. Only a sample is shown.

SMILES | aSyn UTR act
CC1=[N+](CC(=O)c2ccccc2)CCn2cccc21 | -110*
O=C1CCC/C(=N/NC(=O)c2sc3ccccc3c2Cl)C1 | -90*
Cc1cc(/C=N/Nc2ncnc(N)c2[N+](=O)[O-])c(C)n1-c1ccccc1 | 95
CC(=O)n1c2c(c3ccccc31)OC(N)=C(C#N)C2c1ccc(C(C)C)cc1 (stereo unspecified) | -118*
c1cncc(Nc2nc(-c3cccs3)cs2)c1 | -218*
O=Cc1c(-c2ccc(Cl)cc2)oc2ccc(O)cc12 | -118*
Nc1c(C(=O)Nc2cccc(C(=O)O)c2)sc2nc3c(cc12)CCCC3 | 77
O=C(CNC(=O)c1ccc(F)cc1)c1ccc(Cl)cc1 | -168*
COc1ccc(C(=O)C(CN2CCOCC2)c2ccccc2)cc1 (stereo unspecified) | -80*
O=C(Nc1cccc(F)c1)c1c(O)c2ccccc2[nH]c1=O | -140*
Nn1c(SCC(=O)Nc2ccc(F)cc2F)nnc1-c1cccnc1 | -89*
CCCCN1CC(O)=C(c2nc3ccccc3s2)C1=N | -167*
Cc1ccccc1-c1nc(-c2ccc(NC(=O)c3cccs3)cc2)no1 | -187*
c1csc(-c2noc(CN3CCc4sccc4C3)n2)c1 | -69*
CS(=O)(=O)N1CCc2cc(C(=O)Nc3ccc(Br)cc3)ccc21 | -77*
CNC(=O)c1ccc(-c2ccc(Cl)c(Cl)c2)s1 | -94*
O=C(Nc1ccc(-c2nc3ncccc3o2)cc1)c1ccco1 | -163*
Cc1ccc(-c2csc(NC(=O)CSc3nc4ccccc4o3)n2)cc1 | -94*
O=c1c2c(nc3cc(-c4ccc(F)cc4)[nH]n13)CCC2 | -87*
Cc1ccc(-c2ccc(NC(=O)C3C4C=CC(C4)C3C(=O)O)cc2)o1 (stereo unspecified) | -181*
O=C(NCCCc1ccccc1)c1ccc(F)cc1 | -101*
O=[N+]([O-])c1cc(-c2cnc3ccccc3n2)ccc1Oc1ccc(F)cc1 | -150*
CN(C)/N=C/c1ccc(OS(=O)(=O)c2ccccc2)cc1 | -157*
c1ccc(-n2ncc3c(N4CCC5(CC4)OCCO5)ncnc32)cc1 | -223*
Cc1ccc(C(=O)c2nc3c(n2O)CCCC3)cc1 | -86*
SMILES | aSyn UTR act
Cc1cc(NC(=O)Nc2ccc(Cl)cc2)no1 | -110*
COc1ccccc1-c1c(C#N)c(N)nc2c1CCc1ccccc1-2 | -196*
COC(=O)Nc1nnc(-c2ccc(OC)cc2)s1 | -76*
CC(C)COc1ccc(-c2nnn(CC(=O)N3CCCC3)n2)cc1 | -89*
COc1cc(/C=C/C(=O)c2ccc(Cl)s2)cc(OC)c1O | -164*
Oc1ccc(CNc2ccccc2F)c2cccnc12 | 87
O=C(NCCc1cccc(Cl)c1)c1cccs1 | -115*
NNC(=O)c1cccc(COc2ccccc2Br)c1 | -72*
CCOC(=O)/C(=C/c1ccccc1)NC(=O)c1ccco1 | -65*
CCOc1ccc(NC(=O)Nc2cc(C)ccc2F)cc1 | -199*
O=C(NCCSc1ccccc1)c1ccccc1Cl | -82*
Cc1ccc(OCCSc2ncccn2)c(C)c1 | -78*
CC(C)(C)C(=O)Nc1nc2c(s1)CN(Cc1ccccc1)CC2 | -92*
COc1ccccc1OCCCOc1ccc(C)cc1Br | -139*
O=C(Nc1ccccc1)c1ccc(OC(=O)c2cc3ccccc3o2)cc1 | -84*
Nc1ccc2oc3ncccc3c(=O)c2c1 | -98*
Cc1nc(NC(=O)c2ccccc2)sc1-c1csc(Nc2ccc(Cl)cc2)n1 | -65*
Cc1nnc(SCC(=O)NC(=O)Nc2ccc3c(c2)OCCO3)n1N | -114*
O=C1C=C(c2cccs2)C[C@H](c2ccccc2)[C@H]1n1nnc([N+](=O)[O-])n1 | 71
COc1ccc(Nc2cc(Nc3ccccc3)ncn2)cc1 | -81*
Cc1ccnc(NC(=O)Nc2cccc(F)c2)n1 | -115*
COc1ccc(CCNC(=O)c2coc(=O)c(Br)c2)cc1 | -63*
CN(C)c1ccc(NC(=O)CCn2c(=S)oc3ccccc32)cc1 | -100*
COc1ccc2[nH]c(C(=O)Nc3ccc4c(c3)OCO4)cc2c1 | -134*
COc1ccccc1N1CCN(/N=C/c2cccc(OC)c2O)CC1 | -67*
SMILES | aSyn UTR act
COc1cccc(N2CCN(C(=O)c3ccc(CS(=O)c4ccc(Cl)cc4)o3)CC2)c1 (stereo unspecified) | 107
O=C(Nc1ccc(N2CCOCC2)cc1)c1cn2ccccc2n1 | 65
CSc1ccc(CNC(=O)Cc2ccc(NC(=O)C3=C(C)OCCS3)cc2)cc1 | -153*
CC(C)c1ccc(C(O)Cc2nc3ccccc3n2C)cc1 (stereo unspecified) | -102*
Cc1ccc(C)c(-c2nc3cc(N)ccc3o2)c1 | 63
COc1ccc(NCc2nc3ccccc3n2CCOc2ccccc2)cc1 | -207*
Clc1cccc2sc(N3CCCCC3)nc12 | -109*
Cc1ccc2cc(NC(=O)c3ccccc3C)ccc2n1 | -195*
O=C(Nc1ccc(-c2nc3ccccc3[nH]2)cc1)C1CCCO1 (stereo unspecified) | 77

Source: PubChem BioAssay (Broad Institute)
